Reference: PubChem BioAssay (Tox21)
Values joined by “and” are separate entries in the source; they are usually repeats but may differ in a detail not shown here. Identical values can stand only once. Results filed as inconclusive are left out. A call without a number means that no potency is given here. A structure can be active in one record and inactive in another. Active and inactive are the calls of the source. Unless noted, the call rests on the fitted dose curve.

Test: qHTS assay to identify small molecule agonists of the endoplasmic reticulum stress response signaling pathway (AID 1159516; active means well fitted activation curve with a large enough effect in the signal ratio in the repeat runs, not every such curve was filed as active; the % refers to the signal ratio)
Settings: ESRE-bla HeLa, ER stress beta-lactamase reporter, 5 h; series mostly up to 61 µM
How it was run: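 For this screen, HeLa cells stably carrying beta-lactamase under the ER stress response element received test compounds, positive controls or DMSO for 5 hr at 37 C; B/G FRET substrate was then added and dual-wavelength emission recorded.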
Potency means the concentration at half of the fitted maximal effect.

Row | SMILES | Potency
1 | OC(CCl)CCl | inactive
2 | c1cc(N(CC2CO2)CC2CO2)ccc1OCC1CO1 (configuration not stated) | inactive
3 | NC=O | inactive
4 | CCCCOCCOCCOCCO | inactive
5 | CCOCCOCCO | inactive
6 | CCC(C)(O)CCCC(C)C (configuration not stated) | inactive
7 | CNCCCC12CCC(c3ccccc31)c1ccccc12 | inactive
8 | Cc1cccc(C(=O)O)c1 | inactive
9 | c1ccncc1 | inactive
10 | Nc1ncnc2nc[nH]c12 | inactive
11 | Cc1c(C(N)=O)cc([N+](=O)[O-])cc1[N+](=O)[O-] | inactive
12 | CC(C)OC(=O)C(C)(C)Oc1ccc(C(=O)c2ccc(Cl)cc2)cc1 | inactive
13 | c1ccc2c(c1)c1cccc3ccc4cccc2c4c31 | 48.6 µM (active)
14 | COC(C)COC(C)COC(C)CO (configuration not stated) | inactive
15 | COC(=O)C1=C(C)NC(C)=C(C(=O)OCCN(C)Cc2ccccc2)C1c1cccc([N+](=O)[O-])c1 (configuration not stated) | inactive
16 | Clc1nc(Cl)c(Cl)c(Cl)c1Cl | inactive
17 | C[C@]12CCC(=O)C=C1CC[C@@H]1[C@@H]2C(=O)C[C@@]2(C)[C@H]1CC[C@]2(O)C(=O)CO | inactive
18 | CN1C(C(=O)Nc2ccccn2)=C(O)c2ccccc2S1(=O)=O | inactive
19 | Cc1ccc(C(=O)c2cc(O)c(O)c([N+](=O)[O-])c2)cc1 | inactive
20 | CC(C)CC(C)(O)C#CC(C)(O)CC(C)C (configuration not stated) | inactive
21 | O=c1oc(=O)c2cc3c(=O)oc(=O)c3cc12 | inactive

Test: qHTS assay to identify small molecule agonists of the endoplasmic reticulum stress response signaling pathway - cell viability counter screen (AID 1159517); further: nearly all actives have a fitted effect of over 50% in size
Settings: ESRE-bla HeLa viability, CellTiter-Glo luminescence, 5 h; series mostly up to 61 µM
How it was run: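 ESRE-bla HeLa cells (1,500/well) were plated overnight at 37 C and exposed to compounds for 5 hr. After the 2 hr beta-lactamase substrate read, CellTiter-Glo went into the same wells, and luminescence was read after 30 min at room temperature.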

Row | SMILES | Potency
22 | OC(CCl)CCl | inactive
23 | c1cc(N(CC2CO2)CC2CO2)ccc1OCC1CO1 (configuration not stated) | inactive
24 | CN(C)CCC=C1c2ccccc2CCc2ccccc21 | inactive
25 | NC=O | inactive
26 | O=CCc1ccccc1 | inactive
27 | CCOCCOCCO | inactive
28 | CCC(C)(O)CCCC(C)C (configuration not stated) | inactive
29 | O=P(O)(O)O | inactive
30 | CCCCNS(=O)(=O)c1ccccc1 | inactive
31 | Cc1ccc(C)c(O)c1C | inactive
32 | Cc1[nH]c(=O)c(C#N)cc1-c1ccncc1 | inactive
33 | Cc1cccc(C(=O)O)c1 | inactive
34 | Nc1ncn([C@@H]2O[C@H](CO)[C@@H](O)[C@H]2O)c(=O)n1 | inactive
35 | OC1CCCCCCCCCCC1 | inactive
36 | c1ccncc1 | inactive
37 | Nc1ncnc2nc[nH]c12 | inactive
38 | CC(C(=O)O)c1cccc(C(=O)c2ccccc2)c1 (configuration not stated) | inactive
39 | Cc1c(C(N)=O)cc([N+](=O)[O-])cc1[N+](=O)[O-] | inactive
40 | CC(C)OC=O | inactive

Row | SMILES | Potency
41 | O=[N+]([O-])c1ccc2c(c1)Cc1ccccc1-2 | inactive
42 | Cc1c(OCC(F)(F)F)ccnc1CS(=O)c1nc2ccccc2[nH]1 (configuration not stated) | inactive
43 | CC(C)OC(=O)C(C)(C)Oc1ccc(C(=O)c2ccc(Cl)cc2)cc1 | inactive
44 | c1ccc2c(c1)c1cccc3ccc4cccc2c4c31 | inactive
45 | O=Cc1ccccc1O | inactive
46 | C[C@]12CC[C@H]3[C@@H](CCC4=CC(=O)CC[C@@]43C)[C@@H]1CC[C@@H]2C(=O)CO | inactive
47 | O=CCCCC=O | 54.9 µM (active)
48 | COC(C)COC(C)COC(C)CO (configuration not stated) | inactive
49 | COC(=O)C1=C(C)NC(C)=C(C(=O)OCCN(C)Cc2ccccc2)C1c1cccc([N+](=O)[O-])c1 (configuration not stated) | inactive
50 | CC(C)Oc1ccc2c(=O)c(-c3ccccc3)coc2c1 | inactive
51 | C=C(C)C(=O)OCCOC(=O)C(=C)C | inactive
52 | Clc1nc(Cl)c(Cl)c(Cl)c1Cl | inactive
53 | O=C(/C=C/C=C/c1ccc2c(c1)OCO2)N1CCCCC1 | inactive
54 | C[C@]12CCC(=O)C=C1CC[C@@H]1[C@@H]2C(=O)C[C@@]2(C)[C@H]1CC[C@]2(O)C(=O)CO | inactive
55 | CN1C(C(=O)Nc2ccccn2)=C(O)c2ccccc2S1(=O)=O | inactive
56 | Cc1ccc(C(=O)c2cc(O)c(O)c([N+](=O)[O-])c2)cc1 | inactive
57 | CC(C)CC(C)(O)C#CC(C)(O)CC(C)C (configuration not stated) | inactive
58 | O=c1oc(=O)c2cc3c(=O)oc(=O)c3cc12 | inactive

Test: qHTS assay to identify small molecule antagonists of the retinoid-related orphan receptor gamma (ROR-gamma) signaling pathway - cell viability counter screen (AID 1159520; active means well fitted cell-killing curve with a large enough effect in the repeat runs; further: nearly all actives have a fitted effect of over 50% in size)
Settings: Tet-on RORgamma CHO cells viability, ATP luminescence, 16 h; series mostly up to 92.4 µM
How it was run: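 Cytotoxicity was read from cellular ATP (CellTiter-Glo luminescence) after 16 hr at 37 C with 1 uM doxycycline induction. The inducer was added 2 hr after compound transfer to Tet-on ROR gamma CHO cells.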

Row | SMILES | Potency
59 | CN(C)CCC=C1c2ccccc2CCc2ccccc21 | inactive
60 | O=CCc1ccccc1 | inactive
61 | O=P(O)(O)O | inactive
62 | CCCCNS(=O)(=O)c1ccccc1 | inactive
63 | Cc1ccc(C)c(O)c1C | inactive
64 | Cc1[nH]c(=O)c(C#N)cc1-c1ccncc1 | inactive
65 | CNCCCC12CCC(c3ccccc31)c1ccccc12 | 61.1 µM (active) and inactive
66 | Nc1ncn([C@@H]2O[C@H](CO)[C@@H](O)[C@H]2O)c(=O)n1 | 3.44 µM (active) and 4.22 µM (active)
67 | OC1CCCCCCCCCCC1 | inactive
68 | CC(C(=O)O)c1cccc(C(=O)c2ccccc2)c1 (configuration not stated) | inactive
69 | CC(C)OC=O | inactive
70 | O=[N+]([O-])c1ccc2c(c1)Cc1ccccc1-2 | inactive
71 | Cc1c(OCC(F)(F)F)ccnc1CS(=O)c1nc2ccccc2[nH]1 (configuration not stated) | inactive
72 | O=Cc1ccccc1O | inactive
73 | C[C@]12CC[C@H]3[C@@H](CCC4=CC(=O)CC[C@@]43C)[C@@H]1CC[C@@H]2C(=O)CO | inactive
74 | O=CCCCC=O | 61.1 µM (active)
75 | CC(C)Oc1ccc2c(=O)c(-c3ccccc3)coc2c1 | inactive
76 | C=C(C)C(=O)OCCOC(=O)C(=C)C | inactive
77 | O=C(/C=C/C=C/c1ccc2c(c1)OCO2)N1CCCCC1 | inactive
